# Laboratory results as given in PubChem BioAssay AID1159580 (chemical genetic matrix, 2015).
# About 2,000 (36%) of roughly 5,500 compounds were called active. About 18% were inconclusive and are not listed. The list shows a part of the results. A number with no mark means an inactive call. No stated cut-off is given here; in the data, active means normalized growth mostly below about 0.91 (no sharp cut-off); inconclusive means no clear call, values can overlap the other calls; inactive means mostly above about 0.92.
# Test: chemical genetic growth profiling, strain panel (AID 1159580);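 further: tested at 20 µM; growth read once vehicle control cultures reached saturation at 30 °C; 1 = growth at the plate median or of vehicle wells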
# Conditions: growth OD
# [1] = S. cerevisiae deletion strains, locus YDL101C, strain DUN1, stronger effect = lower value
# [2] = S. cerevisiae deletion strains, locus YHR030C, strain SLT2, stronger effect = lower value
compound,measurement,setting,value
CCCCCCCC1CCC/C1=N/OC(=O)c1cccs1 (configuration not stated),normalized growth,"S. cerevisiae deletion strains, locus YAR019C, strain CDC15, stronger effect = lower value",1.01
same,normalized growth,"S. cerevisiae deletion strains, locus YBL105C, strain PKC1, stronger effect = lower value",1.01
same,normalized growth,"S. cerevisiae deletion strains, locus YBR135W, strain CKS1, stronger effect = lower value",1.01
same,normalized growth,"S. cerevisiae deletion strains, locus YBR136W, strain MEC1, stronger effect = lower value",1
same,normalized growth,"S. cerevisiae deletion strains, locus YBR160W, strain CDC28, stronger effect = lower value",0.997
same,normalized growth,"S. cerevisiae deletion strains, locus YDL017W, strain CDC7, stronger effect = lower value",0.995
same,normalized growth,"S. cerevisiae deletion strains, locus YDL028C, strain MPS1, stronger effect = lower value",0.999
same,normalized growth,[1],0.973
same,normalized growth,"S. cerevisiae deletion strains, locus YDL108W, strain KIN28, stronger effect = lower value",0.996
same,normalized growth,"S. cerevisiae deletion strains, locus YDL132W, strain cdc53, stronger effect = lower value",0.991
same,normalized growth,"S. cerevisiae deletion strains, locus YDL214C, strain PRR2, stronger effect = lower value",0.965
same,normalized growth,"S. cerevisiae deletion strains, locus YDR052C, strain DBF4, stronger effect = lower value",0.983
same,normalized growth,"S. cerevisiae deletion strains, locus YDR054C, strain cdc34, stronger effect = lower value",0.989
same,normalized growth,"S. cerevisiae deletion strains, locus YDR226W, strain ADK1, stronger effect = lower value",0.996
same,normalized growth,"S. cerevisiae deletion strains, locus YDR477W, strain SNF1, stronger effect = lower value",0.957
same,normalized growth,"S. cerevisiae deletion strains, locus YER123W, strain YCK3, stronger effect = lower value",0.947
same,normalized growth,"S. cerevisiae deletion strains, locus YER133W, strain GLC7, stronger effect = lower value",0.97
same,normalized growth,"S. cerevisiae deletion strains, locus YFL009W, strain cdc4, stronger effect = lower value",0.992
same,normalized growth,"S. cerevisiae deletion strains, locus YFL029C, strain CAK1, stronger effect = lower value",1.01
same,normalized growth,"S. cerevisiae deletion strains, locus YFR003C, strain YPI1, stronger effect = lower value",1.01
same,normalized growth,"S. cerevisiae deletion strains, locus YFR019W, strain FAB1, stronger effect = lower value",0.938
same,normalized growth,"S. cerevisiae deletion strains, locus YFR028C, strain CDC14, stronger effect = lower value",0.98
same,normalized growth,"S. cerevisiae deletion strains, locus YGR040W, strain KSS1, stronger effect = lower value",0.967
same,normalized growth,"S. cerevisiae deletion strains, locus YGR052W, strain FMP48, stronger effect = lower value",0.988
same,normalized growth,"S. cerevisiae deletion strains, locus YGR092W, strain DBF2, stronger effect = lower value",0.906
same,normalized growth,[2],0.763 (active)
same,normalized growth,"S. cerevisiae deletion strains, locus YHR079C, strain IRE1, stronger effect = lower value",0.871
same,normalized growth,"S. cerevisiae deletion strains, locus YHR082C, strain KSP1, stronger effect = lower value",1.07
same,normalized growth,"S. cerevisiae deletion strains, locus YHR205W, strain SCH9, stronger effect = lower value",0.753
same,normalized growth,"S. cerevisiae deletion strains, locus YIL147C, strain SLN1, stronger effect = lower value",0.992
same,normalized growth,"S. cerevisiae deletion strains, locus YJL095W, strain BCK1, stronger effect = lower value",0.91
same,normalized growth,"S. cerevisiae deletion strains, locus YJL128C, strain PBS2, stronger effect = lower value",1.01
same,normalized growth,"S. cerevisiae deletion strains, locus YJL157C, strain FAR1, stronger effect = lower value",0.967
same,normalized growth,"S. cerevisiae deletion strains, locus YJR016C, strain ILV3, stronger effect = lower value",0.99
same,normalized growth,"S. cerevisiae deletion strains, locus YJR066W, strain TOR1 (second series), stronger effect = lower value",0.934
same,normalized growth,"S. cerevisiae deletion strains, locus YJR066W, strain TOR1, stronger effect = lower value",0.986
same,normalized growth,"S. cerevisiae deletion strains, locus YKL048C, strain ELM1, stronger effect = lower value",0.985
same,normalized growth,"S. cerevisiae deletion strains, locus YKL067W, strain YNK1, stronger effect = lower value",0.939
same,normalized growth,"S. cerevisiae deletion strains, locus YKL101W, strain HSL1, stronger effect = lower value",0.934
same,normalized growth,"S. cerevisiae deletion strains, locus YKL193C, strain SDS22, stronger effect = lower value",1.02
same,normalized growth,"S. cerevisiae deletion strains, locus YKL203C, strain TOR2, stronger effect = lower value",1
same,normalized growth,"S. cerevisiae deletion strains, locus YLR113W, strain HOG1, stronger effect = lower value",0.739 (active)
same,normalized growth,"S. cerevisiae deletion strains, locus YLR133W, strain CKI1, stronger effect = lower value",0.96
same,normalized growth,"S. cerevisiae deletion strains, locus YLR403W, strain SFP1, stronger effect = lower value",0.945
same,normalized growth,"S. cerevisiae deletion strains, locus YML070W, strain DAK1, stronger effect = lower value",0.902
same,normalized growth,"S. cerevisiae deletion strains, locus YMR001C, strain CDC5, stronger effect = lower value",1.02
same,normalized growth,"S. cerevisiae deletion strains, locus YMR205C, strain PFK2 (second series), stronger effect = lower value",0.944
same,normalized growth,"S. cerevisiae deletion strains, locus YMR277W, strain FCP1, stronger effect = lower value",1.03
same,normalized growth,"S. cerevisiae deletion strains, locus YNL006W, strain LST8, stronger effect = lower value",1.01
same,normalized growth,"S. cerevisiae deletion strains, locus YNL020C, strain ARK1, stronger effect = lower value",0.896
same,normalized growth,"S. cerevisiae deletion strains, locus YNL161W, strain CBK1, stronger effect = lower value",1.02
same,normalized growth,"S. cerevisiae deletion strains, locus YNL183C, strain NPR1, stronger effect = lower value",0.944
same,normalized growth,"S. cerevisiae deletion strains, locus YNL207W, strain RIO2, stronger effect = lower value",0.976
same,normalized growth,"S. cerevisiae deletion strains, locus YNL222W, strain SSU72, stronger effect = lower value",1.02
same,normalized growth,"S. cerevisiae deletion strains, locus YNL307C, strain MCK1 (second series), stronger effect = lower value",0.901
same,normalized growth,"S. cerevisiae deletion strains, locus YOL078W, strain AVO1, stronger effect = lower value",1.02
same,normalized growth,"S. cerevisiae deletion strains, locus YOL136C, strain PFK27, stronger effect = lower value",0.961
same,normalized growth,"S. cerevisiae deletion strains, locus YOR061W, strain CKA2, stronger effect = lower value",0.88
same,normalized growth,"S. cerevisiae deletion strains, locus YOR119C, strain RIO1, stronger effect = lower value",1.03
same,normalized growth,"S. cerevisiae deletion strains, locus YOR231W, strain MKK1, stronger effect = lower value",0.859
same,normalized growth,"S. cerevisiae deletion strains, locus YOR329C, strain SCD5, stronger effect = lower value",1.02
same,normalized growth,"S. cerevisiae deletion strains, locus YPL031C, strain PHO85, stronger effect = lower value",0.935
same,normalized growth,"S. cerevisiae deletion strains, locus YPL153C, strain RAD53, stronger effect = lower value",0.937
same,normalized growth,"S. cerevisiae deletion strains, locus YPL204W, strain HRR25, stronger effect = lower value",0.919
same,normalized growth,"S. cerevisiae deletion strains, locus YPL209C, strain IPL1, stronger effect = lower value",1
same,normalized growth,"S. cerevisiae deletion strains, locus YPL256C, strain CLN2, stronger effect = lower value",0.858 (active)
same,normalized growth,"S. cerevisiae deletion strains, locus YPR025C, strain CCL1, stronger effect = lower value",1.02
same,normalized growth,"S. cerevisiae deletion strains, locus YPR106W, strain ISR1, stronger effect = lower value",0.999
same,normalized growth,"S. cerevisiae deletion strains, locus YPR111W, strain DBF20, stronger effect = lower value",0.991
same,normalized growth,"S. cerevisiae deletion strains, strain NNK1, stronger effect = lower value",0.987
same,normalized growth,"S. cerevisiae deletion strains, strain TSCII, stronger effect = lower value",0.995
COc1ccc(CN(Cc2ccc(OC)cc2)C(=O)c2cccs2)cc1,normalized growth,"S. cerevisiae deletion strains, locus YAL013W, strain DEP1, stronger effect = lower value",0.976
same,normalized growth,"S. cerevisiae deletion strains, locus YBR229C, strain ROT2, stronger effect = lower value",0.974
same,normalized growth,"S. cerevisiae deletion strains, locus YCL061C, strain MRC1, stronger effect = lower value",1.01
same,normalized growth,[1],0.969
same,normalized growth,"S. cerevisiae deletion strains, locus YDL134C, strain PPH21, stronger effect = lower value",0.974
same,normalized growth,"S. cerevisiae deletion strains, locus YDR150W, strain NUM1, stronger effect = lower value",0.98
same,normalized growth,"S. cerevisiae deletion strains, locus YEL061C, strain CIN8, stronger effect = lower value",0.974
same,normalized growth,"S. cerevisiae deletion strains, locus YGR078C, strain PAC10, stronger effect = lower value",1
same,normalized growth,"S. cerevisiae deletion strains, locus YGR229C, strain SMI1, stronger effect = lower value",0.976
same,normalized growth,[2],0.971
same,normalized growth,"S. cerevisiae deletion strains, locus YHR087W, strain rtc3, stronger effect = lower value",0.959
same,normalized growth,"S. cerevisiae deletion strains, locus YJR043C, strain POL32, stronger effect = lower value",0.994
same,normalized growth,"S. cerevisiae deletion strains, locus YJR075W, strain HOC1, stronger effect = lower value",0.976
same,normalized growth,"S. cerevisiae deletion strains, locus YLR039C, strain RIC1, stronger effect = lower value",0.92
same,normalized growth,"S. cerevisiae deletion strains, locus YLR058C, strain SHM2 (second series), stronger effect = lower value",0.99
same,normalized growth,"S. cerevisiae deletion strains, locus YLR085C, strain ARP6, stronger effect = lower value",0.97
same,normalized growth,"S. cerevisiae deletion strains, locus YLR262C, strain YPT6, stronger effect = lower value",0.925
same,normalized growth,"S. cerevisiae deletion strains, locus YML094W, strain GIM5, stronger effect = lower value",0.953
same,normalized growth,"S. cerevisiae deletion strains, locus YMR219W, strain ESC1, stronger effect = lower value",0.992
same,normalized growth,"S. cerevisiae deletion strains, locus YMR263W, strain SAP30, stronger effect = lower value",1.01
same,normalized growth,"S. cerevisiae deletion strains, locus YMR307W, strain GAS1, stronger effect = lower value",0.812
same,normalized growth,"S. cerevisiae deletion strains, locus YNL128W, strain TEP1, stronger effect = lower value",0.973
same,normalized growth,"S. cerevisiae deletion strains, locus YNL153C, strain GIM3, stronger effect = lower value",0.993
same,normalized growth,"S. cerevisiae deletion strains, locus YNL298W, strain CLA4 (second series), stronger effect = lower value",0.973
same,normalized growth,"S. cerevisiae deletion strains, locus YNL322C, strain KRE1, stronger effect = lower value",0.994
same,normalized growth,"S. cerevisiae deletion strains, locus YNR030W, strain Alg12, stronger effect = lower value",0.931
same,normalized growth,"S. cerevisiae deletion strains, locus YOL006C, strain TOP1, stronger effect = lower value",0.95
same,normalized growth,"S. cerevisiae deletion strains, locus YPL055C, strain LGE1, stronger effect = lower value",0.945
same,normalized growth,"S. cerevisiae deletion strains, locus YPL241C, strain CIN2, stronger effect = lower value",0.995
same,normalized growth,"S. cerevisiae deletion strains, locus YPR135W, strain CTF4, stronger effect = lower value",0.952
same,normalized growth,"S. cerevisiae strains, strain wild type, stronger effect = lower value",0.976
